# This is a sample that favours compounds with a hit; in the whole collection about 18% have one here.
# TDP1 cell CPT = growth inhibition of DT40 Tdp1-/-;hTDP1 cells with camptothecin (screen for TDP1 inhibitors). chicken DT40 Tdp1-/-;hTDP1 cells + 20 nM CPT, ATP luminescence, 48 h. Potency, µM (titrated, usually from 46.2 µM), for inactives: at the highest dose activity change, negative = growth inhibition, most hits filed as inhibitors. 12% of 420,000 active; note: nearly all actives have a fitted effect of over 55% in size
#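 Cell growth measured by CellTiter-Glo luminescence after a minimum 48 h, 37 C compound exposure with 20 nM CPT in Tdp1-knockout DT40 cells stably expressing hTDP1, seeded 400/well; qHTS titration format.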
# TDP1 block = TDP1 (human) enzyme inhibition. Q9NUW8. recombinant TDP1, AlphaScreen DNA substrate cleavage. Potency, µM (top dose mostly 130 µM), for inactives: at the highest dose activity change, negative = inhibition, usual class: inhibitors. 0.28% of 350,000 active. AID 485290; note: nearly all actives have a fitted effect of over 40% in size
#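 Tdp1 1 nM final; 15 min RT w/ cpd; substrate 15 nM, 5 min; beads 10 ug/ml, 10 min; AlphaScreen read. Neg ctrl: no enzyme.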
# VDR inh = vitamin D3 receptor (human) inhibition; Potency, µM, without a hit: max response, negative = inhibition, most hits filed as inhibitors; 0.93% of 400,000 active; P11473; AID 504847; VDR-SRC2-3 peptide fluorescence polarization, 2 h
#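 Compounds are added to VDR with labelled SRC2-3 coactivator peptide and held 2 h at room temperature. Inhibition of the VDR–peptide interaction is then read as a change in fluorescence polarization.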
# GCN5L2 inh = inhibitors of human GCN5L2 histone acetyltransferase; 0.21% of 390,000 active; Potency, µM (highest dose often 58.9 µM), for inactives: at the top dose activity change, negative = inhibition, actives largely listed as inhibitors; GCN5L2 HAT assay, ThioGlo1 CoA-SH fluorescence; Q92830
#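 Preincubate 20nM GCN5L2 with compound 15 min, RT → add 50uM ThioGlo1 + 75uM H3(1-25) + 70uM acetyl-CoA → read fluorescence 0 and 20 min. Primary qHTS; fluorescent artifacts likely.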
# PLK1 PBD block = inhibitors of human PLK1 polo-box domain binding; P53350; Plk1 PBD binding of FITC phosphopeptide, fluorescence polarization; Potency, µM, without a hit: max response, negative = inhibition, usual class: inhibitors; 2.8% of 360,000 active; note: series mostly up to about 57 µM; nearly all actives have a fitted effect of over 65% in size
# TDP1 cell noCPT = qHTS for Inhibitors of human tyrosyl-DNA phosphodiesterase 1 (TDP1): qHTS in cells in absence of CPT; DT40 Tdp1-/- hTDP1 cells, no CPT, ATP luminescence, 48 h; Potency, µM (titrated, usually from 46.2 µM), without a hit: at the highest dose activity change, negative = growth inhibition, usual class: inhibitors; 15% of 420,000 active; AID 686978, 2013; note: nearly all actives have a fitted effect of over 55% in size
#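 DT40 Tdp1-/-;hTDP1 cells, no CPT (DMSO vehicle only), 400 cells/well; compounds pin-transferred; ≥48 hr, 37 °C; CellTiter-Glo 30 min RT dark, luminescence read.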
# Numbers without * were called inactive; ? = inconclusive; . = no result given; ! = repeats disagree; [ ] = another dose, or the depositor's remark. Calls come from the whole dose curve; as a rule, active = well fitted curve in the direction sought with a large enough effect; inconclusive = small, poorly fitted or top-dose-only effect, or another doubt; inactive = no such curve, though single readings can be large; an effect the other way counts as inactive or inconclusive. % is set by controls: 0 for no effect and ±100 for the full control effect; potency is the fitted concentration of half-maximal effect.
SMILES,TDP1 cell CPT,TDP1 block,VDR inh,GCN5L2 inh,PLK1 PBD block,TDP1 cell noCPT
Cc1ccc(CNC(=O)CSCc2nc(-c3cccc(C)c3)oc2C)cc1,?,6%,-12%,-8%,.,?
CCOC(=O)c1nc2cc3n(c(CC(C)C)c-2c1C)CC(C)=C3C,21µM*,0%,4%,-3%,-7%,?
CCc1cccc(C)c1NC(=O)CN1C(=O)C2(SCC(=O)N2c2cccc(F)c2)c2ccccc21 (stereo unspecified),-29%,4%,9%,2%,.,-23%
c1ccc(Cn2c(-c3cccs3)nc3nc4ccccc4nc32)cc1,.,-5%,.,?,.,.
c1ccc(CN(Cc2cccs2)C(c2cccs2)c2nnnn2C2CCCC2)cc1 (stereo unspecified),?,7%,0%,-1%,0%,18µM*
CCc1nc2ccc(C(=O)NCCCn3ccnc3)cn2c1N(CC)C(=O)NCCc1ccccc1,-14%,.,.,.,-10%,-4%
O=S(=O)(Cc1ccccc1Cl)NCCc1ccc(F)cc1,-13%,4%,12%,-7%,3%,-14%
Cc1nc2ccccn2c1-c1csc(NCc2ccco2)n1,13µM*,7%,-5%,3%,-17%,21µM*
COc1cccc2[nH]c3c(N4CCC(C)CC4)ncnc3c12,26µM*,8%,19%,-3%,-13%,18µM*
COc1cc(N)c(NC(=O)/C=C/c2nc3cc(OC)c(OC)cc3[nH]2)cc1OC,-26%,.,.,.,.,-5%
Cc1cc(C(=O)CN2CCN(CC(=O)Nc3cccc(F)c3)CC2)c(C)n1C1CC1,4%,0%[56.1 µM],1%,2%,-1%,4%
O=C1C(=O)N(Cc2cccs2)c2ccccc21,4.6µM*,4%,-20%,-9%,-3%,5.2µM*
O=C(c1ccccc1)C(c1ccccc1)[n+]1csc2ccccc21 (stereo unspecified),?,.,.,.,.,11µM*
CCCCN(C)S(=O)(=O)c1cc(-c2nnc3c4ccccc4c(C)nn23)ccc1C,3.7µM*,4%,2%,1%,.,7.3µM*
CC(=O)NC1[C@H](O)C[C@@](O)(C(=O)O)O[C@H]1[C@H](O)[C@H](O)CO (stereo partly specified),.,-1%,13%,-6%,.,.
O=C(CCNC(=O)c1ccc(Br)cc1)NC1CCCc2ccccc21 (stereo unspecified),-15%,-11%,-12%,4%,-8%,-14%
Nc1ncnc2c1ncn2[C@@H]1O[C@H](C(=O)N2CCN(c3ccc(Cl)cn3)CC2)[C@@H](O)[C@H]1O,-26%,.,.,.,-13%,21µM*
C[C@H](CO)N1C[C@H](C)[C@H](CN(C)S(=O)(=O)c2cccc(F)c2)OCc2ccccc2-c2c(n(C)c3ccccc23)C1=O,10µM*,.,.,.,-14%,16µM*
CCN(CC)c1ccc(NC(=O)CN2CCN(CC(=O)Nc3ccccc3OC)CC2)cc1,23µM*,7%,-12%,0%,-5%,?
Cc1cccc(Nc2nn3c(=O)c4ccccc4nc3s2)c1,-3%,?,21%,-5%,-20%,-9%
CCOc1ccc(NC(=O)c2oc3ccccc3c2NC(=O)COc2cccc(OC)c2)cc1,-1%,9%,4%,0%,.,-12%
CCc1ccc(C(C(=O)NC(C)(C)CC)N(Cc2ccco2)C(=O)Cn2nnc3ccccc32)cc1 (stereo unspecified),18µM*,3%,-13%,1%,-1%,?
CC(=O)c1ccccc1S(=O)(=O)N1CCN(c2nc(-c3cccs3)nc3ccccc23)CC1,8.9µM*,3%,-13%,.,.,7.1µM*
CCC1(C2CCN(Cc3ccc(C)s3)CC2)NC(=O)N(CC2COc3ccccc3O2)C1=O (stereo unspecified),?,.,.,.,.,21µM*
CC1CCN(CC2C(=O)O[C@@H]3C[C@@]4(C)CCC[C@H](C)C4=C[C@H]23)CC(C)(C)C1 (stereo partly specified),?,.,-9%,-1%,-7%,18µM*
O=c1cnc2ccccc2n1Cc1ccccc1,-8%,.,.,.,-13%,?
O=C(Cc1ccsc1-c1ccccc1)NO,26µM*,1%,10%,4%,-1%,21µM*
